Screens as filed in PubChem.
Pf Dd2 inh = P. falciparum Dd2 growth inhibition | SYBR Green, 72 h; active compounds read low | activity change, % at 10 µM | 94,000 tested, 2.3% active | AID 1159554; in the data active means activity change below about -80%; inconclusive means no clear call, values can overlap the other calls
C diff growth = blocks growth of Clostridium difficile | Clostridium difficile clinical isolate growth, OD600, 24 h; active compounds read low | growth activity, negative = inhibition, % at 16 µg/mL (by protocol) | 86,000 tested, 0.25% active;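 active means mean growth activity at or below -80% and every replicate also at or below -80%; inconclusive means mean at or below -80% but some replicate above -80%; inactive means mean growth activity above -80%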
Numbers stand for hits; - = inactive; ? = inconclusive; . = no result shown; ! = not confirmed by another sample. The list is not random: actives were taken first. Their share in the collection is about 2.4%.

SMILES | Pf Dd2 inh | C diff growth
C[C@H]1CN([C@@H](C)CO)C(=O)c2cccc(NC(=O)Nc3ccc(C(F)(F)F)cc3)c2O[C@H]1CN(C)Cc1ccc(C(F)(F)F)cc1 | - | -
CC(C)C(=O)Nc1ccc2c(c1)C(=O)N(C)[C@H]1CC[C@@H](CC(=O)NCc3ccc(F)cc3)O[C@@H]1CO2 | - | -
C[C@@H]1CN([C@H](C)CO)C(=O)c2cc(NC(=O)Nc3ccc4c(c3)OCO4)ccc2O[C@@H](C)CCCCO[C@@H]1CN(C)Cc1ccc(Cl)c(Cl)c1 | -88 | -
COc1ccc2c3c([nH]c2c1)[C@H](CO)N(C(=O)CN(C)C)CC31CN(CC2CCOCC2)C1 | - | -
COc1cccc(NC(=O)N(C)C[C@@H]2Oc3cc(C#Cc4ccncc4)ccc3S(=O)(=O)N([C@@H](C)CO)C[C@@H]2C)c1 | - | -
C[C@@H]1CCCCO[C@H](CN(C)C)[C@H](C)CN([C@@H](C)CO)C(=O)c2cc(NC(=O)Nc3cccc4ccccc34)ccc2O1 | - | -
C/C=C/c1ccc2c(c1)O[C@@H](CN(C)C(=O)Cc1ccncc1)[C@@H](C)CN([C@H](C)CO)S2(=O)=O | - | -
Cc1ccccc1-c1ccc(C2[C@@H]3CN(S(=O)(=O)Cc4ccccc4)C[C@H]2N3)cc1 (stereo not given in full) | - | -
CO[C@@H]1CN(C)C(=O)c2cc(NC(=O)Nc3ccccc3)ccc2OC[C@@H](C)N(C(=O)CN(C)C)C[C@H]1C | - | -
C[C@@H](O)C#Cc1cnc2c(c1)C(=O)N([C@@H](C)CO)C[C@H](C)[C@H](CN(C)C(=O)Cc1ccncc1)O2 | - | -
C[C@H](CO)N1C[C@H](C)[C@@H](CN(C)S(C)(=O)=O)Oc2ccc(NS(=O)(=O)c3cn(C)cn3)cc2CC1=O | - | -
Cc1ccc(-c2ccc(C3[C@@H]4CN(C(=O)Nc5ccc(C(F)(F)F)cc5)C[C@H]3N4)cc2)cc1 (stereo not given in full) | -85 | -92!
COc1ccc(C#Cc2ccc([C@@H]3[C@H](CO)N4CCCCN(C(=O)Nc5ccc(F)cc5)C[C@@H]34)cc2)cc1 | - | -93
COc1ccc(C#Cc2ccc3c(c2)[C@H]2[C@H](CCN2C(=O)c2ccccc2F)[C@H](CO)N3C)cc1 | - | .
C[C@H](CO)N1C[C@H](C)[C@@H](CN(C)S(=O)(=O)c2ccc(Cl)cc2)Oc2ccc(N(C)C)cc2CC1=O | - | -
COc1cccc(CN2C[C@@H]3N[C@H](C2)C3c2ccc(-c3ccccc3F)cc2)c1 (stereo not given in full) | - | -94
CCCNC(=O)N1[C@H](C#N)[C@H](c2ccc(-c3cccc(OC)c3)cc2)[C@@H]1CO | ? | -
COc1ccc(NC(=O)Nc2ccc3c(c2)C(=O)N([C@@H](C)CO)C[C@H](C)[C@@H](CN(C)CC2CC2)OCCCC[C@H](C)O3)cc1 | -90 | .
CCS(=O)(=O)N1CCCCN2[C@H](C1)[C@@H](c1ccc(C#Cc3ccccc3OC)cc1)[C@@H]2CO | -82 | -
O=C(C1CCOCC1)N1C[C@@H]2[C@H](c3ccccc31)[C@@H](CO)N2C(=O)Nc1ccccc1F | - | -
C[C@@H]1CN([C@H](C)CO)C(=O)c2cc(C#CCc3ccccc3)cnc2O[C@@H]1CN(C)CC1CC1 | -81 | .
C[C@@H]1CN([C@@H](C)CO)C(=O)c2cc(NC(=O)Nc3ccccc3)ccc2O[C@@H](C)CCCCO[C@@H]1CN(C)C(=O)Nc1cccc2ccccc12 | -84.4 | -
C[C@H](CO)N1C[C@H](C)[C@H](CN(C)S(=O)(=O)c2ccccc2)OCCCC[C@H](C)Oc2ccc(NC(=O)CCCN(C)C)cc2C1=O | - | -
COc1ccc(NC(=O)Nc2ccc3c(c2)C(=O)N([C@H](C)CO)C[C@H](C)[C@H](CN(C)CC2CCCCC2)OCCCC[C@H](C)O3)cc1 | ? | -
Cc1ccc(S(=O)(=O)N(C)C[C@H]2Oc3cc(C#Cc4ccncc4)ccc3S(=O)(=O)N([C@H](C)CO)C[C@H]2C)cc1 | - | -
SMILES | Pf Dd2 inh | C diff growth
C[C@@H]1CN([C@@H](C)CO)C(=O)c2cccc(NC(=O)Nc3ccc(C(F)(F)F)cc3)c2O[C@@H]1CN(C)Cc1ccc(C(=O)Nc2ccccc2N)cc1 | -91 | -
C[C@@H]1CCCCO[C@@H](CN(C)C(=O)Nc2ccc(C(F)(F)F)cc2)[C@@H](C)CN([C@H](C)CO)C(=O)c2cc(NC(=O)c3ccccc3)ccc2O1 | - | -
CCC(=O)N1[C@H](CO)[C@@H](c2ccccc2-c2cccc(C)c2)[C@@H]1C#N | -86 | -
O=C(C[C@H]1C[C@H]2c3cc(NC(=O)C4CCOCC4)ccc3O[C@H]2[C@@H](CO)O1)NCc1ccccn1 | - | -
C[C@@H]1CCCCO[C@@H](CN(C)C(=O)Nc2ccc(F)cc2)[C@@H](C)CN([C@@H](C)CO)C(=O)c2cc(NC(=O)Nc3ccc(C(F)(F)F)cc3)ccc2O1 | -88 | -
C[C@@H]1CN([C@@H](C)CO)C(=O)c2cc(Br)cnc2O[C@@H]1CN(C)C(=O)c1ccccc1 | - | -
COc1ccc(NC(=O)N(C)C[C@@H]2Oc3c(NC(=O)c4nc5ccccc5s4)cccc3C(=O)N([C@@H](C)CO)C[C@H]2C)cc1 | -87 | -
COc1ccccc1-c1ccc(C2[C@@H]3CN(S(=O)(=O)c4ccc(F)cc4)C[C@H]2N3)cc1 (stereo not given in full) | - | -
C[C@@H]1CN([C@@H](C)CO)C(=O)c2cc(NC(=O)Nc3ccc4c(c3)OCO4)ccc2O[C@@H](C)CCCCO[C@@H]1CN(C)C(=O)C1CCCCC1 | - | -
CCS(=O)(=O)N[C@H]1C=C[C@@H](CC(=O)NC2Cc3ccccc3C2)O[C@@H]1CO | - | .
C[C@H](CO)N1C[C@H](C)[C@@H](CN(C)C(=O)Nc2cccc3ccccc23)Oc2ccc(NC(=O)c3ccncc3)cc2C1=O | - | -
OC[C@@H]1[C@H](c2ccc(-c3ccccc3)cc2)[C@H]2CN(CCC(F)(F)F)CCCCN12 | -80 | -
CCC(=O)N[C@H]1CC[C@H](CCn2cc(C3CC3)nn2)O[C@@H]1CO | - | -
C[C@@H]1CN([C@@H](C)CO)C(=O)c2cc(C#CCc3ccccc3)cnc2O[C@H]1CN(C)CC1CCCC1 | -86 | -
COc1cccc(C#Cc2cnc3c(c2)C(=O)N([C@H](C)CO)C[C@H](C)[C@H](CN(C)C(=O)C2CCOCC2)O3)c1 | - | -
COCC#Cc1ccc([C@@H]2[C@@H](CO)N3CCCCN(Cc4ccccc4F)C[C@H]23)cc1 | - | -
COCCOC(=O)N1C(=O)[C@@]2(c3cc(C#Cc4ccc(OC)cc4)ccc31)[C@H](C(=O)N1CCc3cc(OC)c(OC)cc3C1)[C@H]1C(=O)O[C@H](c3ccccc3)[C@H](c3ccccc3)N1[C@@H]2c1ccc(OCCO)cc1 | . | -
C[C@@H]1CCCCO[C@H](CN(C)S(=O)(=O)c2ccccc2)[C@@H](C)CN([C@H](C)CO)C(=O)c2cc(NC(=O)CCCCCC(=O)Nc3ccccc3N)ccc2O1 | - | -
COc1cccc(NC(=O)N(C)C[C@H]2Oc3cc(C#Cc4ccc(F)cc4)ccc3S(=O)(=O)N([C@@H](C)CO)C[C@@H]2C)c1 | - | -
COc1ccccc1C#Cc1ccc2c(c1)O[C@@H](CN(C)Cc1cccnc1)[C@H](C)CN([C@@H](C)CO)S2(=O)=O | -83 | -
